WRN helicase inh: qHTS for Inhibitors of WRN Helicase; WRN helicase unwinding, fluorescent forked duplex, kinetic; Potency, µM (series often up to 114 µM), inactives show at the highest dose activity change, negative = inhibition, usual class: inhibitors; hit rate 0.46% among 360,000; further: potency means the concentration at half of the fitted maximal effect; on the % scale 0 is the no-effect control and ±100 the full control effect; nearly all actives have a fitted effect of over 55% in size
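WRN at 20 nM final preincubated with compound 15 min at room temperature; reaction started with 100 nM fluorophore/quencher forked duplex oligonucleotide and 2 mM ATP final. Unwinding followed kinetically by red fluorescence (ex 525, em 598 nm).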
VDR inh: Inhibitors of the vitamin D receptor (VDR): qHTS. Vitamin D3 receptor (Homo sapiens), P11473. VDR-SRC2-3 peptide fluorescence polarization, 2 h. Potency, µM, without a hit: max response, negative = inhibition, actives largely listed as inhibitors. hit rate 0.93% among 400,000; further: potency means the concentration at half of the fitted maximal effect; on the % scale 0 is the no-effect control and ±100 the full control effect
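Fluorescence polarization assay of small-molecule disruption of VDR binding to coregulator peptide SRC2-3. Compounds and controls pin-transferred, then read after 2 h incubation at ambient room temperature.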
PLK1 PBD block: qHTS for Inhibitors of PLK1-PDB (polo-like kinase 1 - polo-box domain): Primary Screen; Serine/threonine-protein kinase PLK1 (Homo sapiens), P53350; Plk1 PBD binding of FITC phosphopeptide, fluorescence polarization; Potency, µM, for inactives: max response, negative = inhibition, actives largely listed as inhibitors; hit rate 2.8% among 360,000; further: potency means the concentration at half of the fitted maximal effect; series mostly up to about 57 µM; on the % scale 0 is the no-effect control and ±100 the full control effect; nearly all actives have a fitted effect of over 65% in size
Target sequence (P53350 whole entry, looked up, the tested form may be a part): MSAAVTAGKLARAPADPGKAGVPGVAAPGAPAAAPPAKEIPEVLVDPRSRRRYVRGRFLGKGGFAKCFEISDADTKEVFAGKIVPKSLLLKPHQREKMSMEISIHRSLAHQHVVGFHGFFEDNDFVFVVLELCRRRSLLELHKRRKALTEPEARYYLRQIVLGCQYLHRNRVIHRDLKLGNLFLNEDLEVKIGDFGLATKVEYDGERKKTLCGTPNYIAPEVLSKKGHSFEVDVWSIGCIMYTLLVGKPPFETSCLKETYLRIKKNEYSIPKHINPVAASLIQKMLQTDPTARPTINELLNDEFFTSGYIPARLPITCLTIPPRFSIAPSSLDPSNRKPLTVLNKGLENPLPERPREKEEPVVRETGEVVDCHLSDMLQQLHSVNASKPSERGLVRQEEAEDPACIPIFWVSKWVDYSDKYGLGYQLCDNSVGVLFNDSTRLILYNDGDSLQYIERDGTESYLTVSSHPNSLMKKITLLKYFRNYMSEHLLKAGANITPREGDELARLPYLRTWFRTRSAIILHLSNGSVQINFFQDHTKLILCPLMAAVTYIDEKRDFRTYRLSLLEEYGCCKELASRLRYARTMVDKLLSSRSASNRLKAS
FEN1 inh-1: qHTS Assay for the Inhibitors of Human Flap endonuclease 1 (FEN1). P39748. Recombinant FEN1 flap cleavage, fluorescence, 15 min. Potency, µM (highest dose often 114 µM), for inactives: top-dose activity change, negative = inhibition, hits mostly inhibitors. hit rate 0.35% among 390,000. AID 588795, 2011; further: potency means the concentration at half of the fitted maximal effect; on the % scale 0 is the no-effect control and ±100 the full control effect; nearly all actives have a fitted effect of over 65% in size
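Reaction started by adding substrate (50 nM final) to 10 nM enzyme after 15 min room-temperature compound preincubation. Reads at 0 and 15 min, with data normalized and fitted to a four-parameter Hill equation.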
PI5P4K alpha inh: qHTS for Inhibitors of phosphatidylinositol 5-phosphate 4-kinase (PI5P4K) | Phosphatidylinositol 5-phosphate 4-kinase type-2 alpha (Homo sapiens), P48426 | PI5P4Kalpha enzyme, ADP-Glo luminescence, 60 min; stronger effect = lower value | max response, % | hit rate 1.2% among 330,000; active means max response of -50% or lower; inconclusive means between -30% and -50%; inactive means -30% or higher; further: value at the top dose of about 77 µM; on the % scale 0 is the no-effect control and ±100 the full control effect
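Enzyme plus substrate dispensed, test compounds pinned in, then ATP (5 microM final) added. After 60 min at RT, ADP-Glo reagent 1 for 45 min and reagent 2 for 30 min preceded luminescence imaging.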
TCR act: Activators of T cell receptors: qHTS campaign. primary human leukocytes, anti-CD3, IL-2 HTRF, 48 h. Potency, µM (doses to about 9.22 µM), for inactives: at the highest dose activation of IL-2 secretion, hits mostly activators. 330,000 tested, under 10 active; further: % of control where 0% means no effect
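Readout: HTRF IL-2, Eu-cryptate/d2 antibody pair, 320nm excitation, 665nm emission. Stimulus: a-CD3 beads, no co-stimulation. Cells: primary human leukocytes. Exposure: 48 hr with compound.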
USP1 UbRho: Inhibitors of USP1/UAF1: Hit Validation in Primary Assay | shares compounds with VDR inh | Ub-Rhodamine cleavage, fluorescence kinetic read | Potency, µM (titrated, usually from 56.8 µM), for the others: top-dose activity change, negative = inhibition, actives largely listed as inhibitors | hit rate 50% among 50
VDR confirm: qHTS for Inhibitors of the vitamin D receptor (VDR): Hit Validation in Primary Screen | AID 602199, 2012 | VDR-coactivator inhibition assay, qHTS confirmation | Potency, µM, actives largely listed as inhibitors | hit rate 89% among 840 | shares compounds with VDR inh; further: potency means the concentration at half of the fitted maximal effect
VDR FP fluor: qHTS for Inhibitors of the vitamin D receptor (VDR): Hit Validation using a Fluorescein Assay. shares compounds with VDR inh. VDR-coactivator binding, fluorescein fluorescence polarization. Potency, µM (titrated, usually from 57.1 µM), without a hit: at the top dose activity change, negative = inhibition, usual class: inhibitors. hit rate 48% among 840. AID 602200, 2012; further: potency means the concentration at half of the fitted maximal effect
VDR bla: qHTS for Inhibitors of the vitamin D receptor (VDR): Hit Validation using a Beta-Lactamase Assay; hit rate 23% among 840; VDR beta-lactamase reporter cells, FRET ratio; cells co-treated with VDR agonist LG190178; Potency, µM (doses to about 46.1 µM), for the others: at the highest dose activity change, negative = inhibition, hits mostly inhibitors; shares compounds with VDR inh; further: potency means the concentration at half of the fitted maximal effect; on the % scale 0 is the no-effect control and ±100 the full control effect
VDR cytotox: qHTS for Inhibitors of the vitamin D receptor (VDR): Hit Validation using a Cytotoxicity Assay; shares compounds with VDR inh; cytotoxicity counter-screen, cell viability, qHTS; Potency, µM (doses to about 48.3 µM), for the others: top-dose activity change, negative = cytotoxicity, hits mostly cytotoxic; hit rate 18% among 840; AID 602204, 2012;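 further: potency means the concentration at half of the fitted maximal effect; plate controls were DMSO for no effect and high-concentration cycloheximide for full effect; nearly all actives have a fitted effect of over 75% in size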
FEN1 inh-2: qHTS Assay for the Inhibitors of FEN1: Confirmatory Assay for Cherry-picked Compounds. shares compounds with FEN1 inh-1. FEN1 flap cleavage, TAMRA/BHQ2 fluorogenic DNA substrate. Potency, µM, actives largely listed as inhibitors. hit rate 79% among 880; further: potency means the concentration at half of the fitted maximal effect; nearly all actives have a fitted effect of over 60% in size
Starred values were filed as active, the others as inactive; ? = inconclusive; · = no result shown; [ ] = another dose, or the depositor's remark. An excerpt weighted towards active compounds, which were near 3.7% of everything screened. Unless noted, the call rests on the fitted dose curve; in most records, active means well fitted curve in the direction sought with a large enough effect; inconclusive means small, poorly fitted or top-dose-only effect, or another doubt; inactive means no such curve, though single readings can be large; an effect the other way counts as inactive or inconclusive.

SMILES	WRN helicase inh	VDR inh	PLK1 PBD block	FEN1 inh-1	PI5P4K alpha inh	TCR act	VDR confirm	VDR FP fluor	VDR bla	VDR cytotox	others
CC1(C)CCC(=O)c2ccccc21	-19.4%	-17.6%	-7.2%	2.2%	4.6	-3.2%	·	·	·	·
O=C(Nc1ccc(F)c(Cl)c1)C1CCN(c2ncccn2)CC1	·	-7.5%	·	-1.9%	·	·	·	·	·	·
CCc1ccccc1N(C)C(=O)c1cc2c(=O)oc3ccccc3c2s1	·	-15.2%	·	-12.8%	·	·	·	·	·	·
Cc1ccc(OCC(=O)Nc2ccc3c4c(cccc24)CC3)c(C)c1	-21.4%[57.1 µM]	4.0%	-10.5%	4.6%	-3.7	-1.7%[46.1 µM]	·	·	·	·
COc1ccc(S(=O)(=O)Nc2cc(SCC(=O)O)c(O)c3ccccc23)cc1	79.4µM*	?	1.5µM*	?	-51.2*	13.1%	15.8*	14.1µM*	?	?	FEN1 inh-2=67.5*
Cc1ccc(C(=O)/C=C/c2cc(Br)cc(Br)c2O)o1	79.4µM*	8.91µM*	26.7µM*	?	-28.2	6.2%	3.77*	?	?	-17.1%	FEN1 inh-2=84.9*
O=C(O)CCNc1ccc(NCCC(=O)O)c2c1C(=O)c1ccccc1C2=O	?	7.08µM*	?	17.8µM*	-67.9*	13.3%	7.52*	27.6%	1.4%	?	FEN1 inh-2=37.9*
Cc1cc(C)c2nc(SCC(=O)Nc3ccc(S(=O)(=O)N4CCCC4)cc3)c(C)cc2c1	-2.1%	9.7%	-8.0%	-6.5%	1.9	-18.7%	·	·	·	·
Cc1noc(Cn2c(=O)c3ccccc3n(CC(=O)Nc3ccc(F)cc3F)c2=O)n1	·	-7.0%	·	19.9%	·	·	·	·	·	·
Cc1ccnc(NC(c2cc(C)ccc2O)c2ccc3cccnc3c2O)c1 (stereo unspecified)	·	15.8µM*	·	-3.8%	·	·	12.6*	11.2µM*	?	-28.5%
COc1ccc(C2C(=O)N(C3CCCCCC3)CC(=O)N2CCC2=CCCCC2)cc1 (stereo unspecified)	·	8.0%	·	-7.1%	·	·	·	·	·	·
COc1cc([N+](=O)[O-])ccc1NC(=O)Nc1cnccn1	-2.9%	-0.8%	-2.4%	-18.6%	0.9	-6.4%	·	·	·	·	FEN1 inh-2=?
Cc1oc2c(c(C)cc3oc(=O)c(CC(=O)NCCc4ccc(Cl)cc4)c(C)c32)c1C	·	7.4%	·	-5.0%	·	·	·	·	·	·
COc1ccc(/C=C2\COc3ccccc3C2=O)cc1OC	-11.9%[11.6 µM]	?	26.7µM*	4.1%	1.7	-10.7%[46.1 µM]	22.4*	15.8µM*	?	?
COc1cc(NC(=O)c2cc3c(C)nc4ccccc4c3o2)cc(OC)c1OC	?	14.0%	-8.3%	?	6.1	-0.8%	·	·	·	·	FEN1 inh-2=?
Cc1ccc(-c2nn(-c3ccccc3)cc2C=C2C(=O)CC(C)(C)CC2=O)cc1	-33.5%	25.1µM*	0.67µM*	-4.8%	-25.7	-0.8%	?	3.55µM*	16.8%	-15.2%
CCc1ccccc1N(CC)C(=O)c1c(C)oc2ncnc(N3CCOCC3)c12	·	15.2%	·	2.0%	·	·	·	·	·	·
CCN(CC)c1ccc(NC(=O)COc2ccccc2C#N)cc1S(=O)(=O)Nc1ccccc1OC	-35.2%[57.1 µM]	79.4µM*	5.32µM*	1.0%	?	4.7%[46.1 µM]	9.47*	?	-0.3%	16.8%
Cc1ccc2ccc(C(Nc3ccccn3)c3ccccc3)c(O)c2n1 (stereo unspecified)	-3.9%	?	?	-23.4%	-14.1	-5.8%	·	·	·	·
Cc1ccc2c(CC(=O)N(Cc3ccc(N(C)C)cc3)Cc3ccco3)coc2c1C	·	8.0%	·	-0.1%	·	·	·	·	·	·
CCc1ccc2[nH]c(=O)c(CN(Cc3ccco3)Cc3nnnn3Cc3ccco3)cc2c1	·	-24.1%	·	-21.0%	·	·	·	·	·	·
O=S(=O)(/N=C(/Sc1ccc(Cl)cc1)c1ccccc1)c1ccccc1	·	35.5µM*	·	79.4µM*	·	·	3.55*	11.2µM*	0.2%	11.3%
COc1ccccc1NC(=O)C1=C(C)Nc2nc3ccccc3n2C1c1cccc(Br)c1 (stereo unspecified)	·	-5.0%	·	11.3%	·	·	·	·	·	·
CC(=O)Nc1cccc(C(=O)/C=C/c2ccc(C)cc2)c1	-29.2%	25.1µM*	-19.9%	-14.0%	-4.3	-4.9%[46.1 µM]	21.2*	?	?	?
O=C(Nc1nnc(-c2ccc3c(c2)CCCC3)o1)c1c(F)cccc1F	-24.5%	-6.1%	-18.7%	-13.7%	1.2	-3.4%	·	·	·	·
COc1ccc(NC(=O)CCS(=O)(=O)c2nc(-c3cccs3)cc(C(F)(F)F)n2)cc1OC	·	44.7µM*	·	5.8%	·	·	?	25.1µM*	3.8%	8.6%

Source: PubChem BioAssay
